Measurements as given in PubChem BioAssay (NCATS).
Inconclusive results are not listed. A call without a number means that no potency is given here. The source made the active and inactive calls. Calls follow the shape of the dose curve; as a rule, active = well fitted cell-killing curve with a large enough effect; inconclusive = small, poorly fitted or top-dose-only effect, or effect the other way; inactive = no such curve, though single readings can be large or run the other way.

Assay: qHTS assay to identify small molecule inhibitors of chordoma cells - UCH-1 (AID 1259355); also: nearly all actives have a fitted effect of over 55% in size
Conditions: UCH-1 chordoma viability, CellTiter-Glo, 48 h, combination, with auranofin plus four topoisomerase inhibitors; series mostly up to 46.1 µM
Method in brief: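 800 cells/well, overnight attach; compounds pinned at 15 concs, then auranofin/camptothecin/doxorubicin/rubitecan/topotecan combo added; 48hr 37 C, 5% CO2; CellTiter-Glo, 30min RT, luminescence.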

| Compound | Potency |
| --- | --- |
| CCCCC(O)c1ccccc1 (configuration not stated) | inactive |
| CN1C(=O)C[C@@H](C(=O)N[C@@H](Cc2cnc[nH]2)C(=O)N2CCC[C@H]2C(N)=O)NC1=O | inactive |
| CC(/C=C/C=C(\C)C(=O)O[C@@H]1O[C@H](CO[C@@H]2O[C@H](CO)[C@@H](O)[C@H](O)[C@H]2O)[C@@H](O)[C@H](O)[C@H]1O)=C\C=C\C=C(C)\C=C\C=C(/C)C(=O)O[C@@H]1O[C@H](CO[C@@H]2O[C@H](CO)[C@@H](O)[C@H](O)[C@H]2O)[C@@H](O)[C@H](O)[C@H]1O | inactive |
| NC[C@H]1O[C@H](O[C@H]2[C@H](O)[C@@H](O[C@H]3O[C@H](CO)[C@@H](O)[C@H](N)[C@H]3O)[C@H](N)C[C@@H]2N)[C@H](N)C[C@@H]1O | inactive |
| CN[C@@H]1[C@H](O[C@H]2[C@H](O[C@H]3[C@H](O)[C@@H](O)[C@H](N=C(N)N)[C@@H](O)[C@@H]3N=C(N)N)O[C@@H](C)[C@]2(O)C=O)O[C@@H](CO)[C@H](O)[C@H]1O | inactive |
| CCCCCCCCCCCC(=O)OCC(O)CO (configuration not stated) | inactive |
| CN1C(C(=O)Nc2ccccn2)C(=O)c2sc(Cl)cc2S1(=O)=O (configuration not stated) | inactive |
| F[Si-2](F)(F)(F)(F)F | inactive |
| COc1ccc(/C=C/C(=O)O)cc1 | inactive |
| COC(=O)CC[C@H](N)C(=O)O | inactive |
| CCCCCCCCCCCCCC(=O)OCC(COP(=O)([O-])OCC[N+](C)(C)C)OC(=O)CCCCCCCCCCCCC (configuration not stated) | inactive |
| C[C@@H](O)[C@H]1C(=O)N2C(C(=O)[O-])=C(SC3Cn4cnc[n+]4C3)[C@H](C)[C@H]12 (some centres not stated) | inactive |
